High-throughput results (PubChem)
CtBP-E1A inh: blocks the CtBP interaction with E1A; AlphaScreen GST-E1A/His-CtBP binding, 1536-well; active compounds read low; activity change, % (test concentration not listed); hit rate 0.49% among 340,000; in the data active = activity change below about -65%; inconclusive = mostly about -30% to -63%
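GST-E1A and His-tagged CtBP (125 nM each as 5X stock) were preincubated with pin-transferred compound for 2 h at 37 °C in the dark, then glutathione donor and nickel acceptor beads were added for 1 h before AlphaScreen reading.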
BAZ2B block: blocks human BAZ2B; hit rate 4.4% among 360,000; AlphaScreen BAZ2B-H3K14Ac peptide displacement; Q9UIF8; Potency, µM (series often up to 114 µM), usual class: inhibitors; note: nearly all actives have a fitted effect of over 60% in size
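Protein-peptide AlphaScreen: BAZ2B 50 nM, b-H3K14Ac 50 nM, 1x PBS pH 7.4 + 0.01% Tween-20. Preincubation 30 min RT; cpd 30 min RT (top 110 uM); beads 20 min RT, light-protected.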
HP1b binding inh: inhibitors of HP1-beta chromodomain binding to methylated histone tails | P83916 | AlphaScreen HP1-beta / biotin-H3K9me3 peptide binding | Potency, µM (highest dose often 114 µM), usual class: inhibitors | hit rate 0.56% among 390,000 | AID 540317; note: nearly all actives have a fitted effect of over 70% in size
Target sequence (P83916 whole entry, looked up): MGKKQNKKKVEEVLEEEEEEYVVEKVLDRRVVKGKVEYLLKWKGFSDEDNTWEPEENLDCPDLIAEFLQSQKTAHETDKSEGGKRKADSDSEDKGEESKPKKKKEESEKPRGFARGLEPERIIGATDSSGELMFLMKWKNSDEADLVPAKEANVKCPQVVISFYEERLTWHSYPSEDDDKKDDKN
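AlphaScreen: HP1-beta (50 nM) preformed 30 min with biotin-H3(1-18)K9me3 peptide (50 nM) in PBS pH 7.4, 0.01% Tween-20. Compound added for 30 min at RT, then streptavidin donor/nickel chelate acceptor beads (10 ug/mL) for 30 min.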
TDP1 block: TDP1 (human) enzyme inhibition; hit rate 0.28% among 350,000; Potency, µM (series often up to 130 µM), hits mostly inhibitors; Q9NUW8; recombinant TDP1, AlphaScreen DNA substrate cleavage; note: nearly all actives have a fitted effect of over 40% in size
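Recombinant human Tdp1 (E. coli-expressed, 1 nM final) preincubated with compounds 15 min at room temperature, then 5'-biotin/3'-phosphotyrosine-FITC DNA substrate (15 nM final) added for 5 min. AlphaScreen beads (10 ug/ml final) added 10 min; cleavage lowers signal.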
JMJD2A Tudor inh: JMJD2A Tudor domain (human) inhibition; O75164; AlphaScreen JMJD2A-Tudor / H3K4me3 peptide binding; Potency, µM (series often up to 114 µM), most hits filed as inhibitors; hit rate 4.4% among 390,000; note: nearly all actives have a fitted effect of over 50% in size
Six1-Eya2 inh: blocks human Six1 binding to Eya2. hit rate 0.56% among 360,000. AlphaScreen GST-Six1/His-Eya2 binding, biochemical; active compounds read low. activity change, % (test concentration not listed); in the data active = activity change below about -65%; inconclusive = mostly about -30% to -63%
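GST-Six1 + His-Eya2 (5X stock: 250/500 nM); Tris pH 8.0, 300 mM NaCl, 0.05% BSA, 0.02% Tween 20; GSH donor/Ni acceptor beads; 1 h 37 °C dark; AlphaScreen readout.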
A number is an active result; i = inactive; ? = inconclusive; nt = not tested or not shown. This is a sample that favours compounds with a hit; in the whole collection about 5.3% have one here. Unless noted, calls come from the whole dose curve; as a rule, active = well fitted inhibition curve with a large enough effect; inconclusive = small, poorly fitted or top-dose-only effect; inactive = no such curve, though single readings can be large or run the other way.

SMILES	CtBP-E1A inh	BAZ2B block	HP1b binding inh	TDP1 block	JMJD2A Tudor inh	Six1-Eya2 inh
COc1cccc(Cn2c(=O)cc(C)c3c(C)nn(C)c32)c1	nt	i	i	i	i	nt
Cc1nc(N2CCCC2)c2c(C(=O)N3CCN(c4cc(Cl)ccc4C)CC3)c(C)oc2n1	nt	i	i	nt	i	nt
CC(=O)Nc1nonc1-c1nnc(SCC(=O)Nc2ccc(C)cc2)n1-c1ccccc1	nt	?	i	i	i	nt
c1ccc(-c2ncc(CN3CCN(c4ccccn4)CC3)[nH]2)cc1	nt	i	i	i	i	i
COc1ccc2c(c1)NC(c1ccc(Cl)cc1)=NC(c1cccs1)=N2	nt	i	?	i	14µM	nt
Cn1ccc2cc(S(=O)(=O)N3CCCN(C(=O)Nc4ccc(Br)cc4)CC3)ccc21	nt	i	i	i	i	nt
Cc1ccc(CNC(=O)CSc2ccsc2[N+](=O)[O-])cc1	i	i	i	i	i	i
CN(CCCNC(=O)Cn1ncc2c([nH]c3ccccc32)c1=O)Cc1ccccc1	nt	?	i	i	i	nt
CN(C)CCNc1nc2sc3c(c2c(=O)n1Cc1ccccc1)CCCCC3	i	35.5µM	i	nt	50.1µM	i
COc1ccc(NC(=O)CCCn2c(=O)c3cccn3c3ccccc32)c(OC)c1	nt	i	i	i	i	nt
CCOc1ccccc1N(C)C(=O)C1CCCN(c2ncnc3onc(-c4ccc(F)cc4)c23)C1 (stereo not drawn)	nt	i	i	i	i	nt
O=C(c1cc2ccccc2oc1=O)N(Cc1cccs1)Cc1cccs1	i	i	i	i	28.2µM	i
COc1ccccc1Nc1ccc(NS(=O)(=O)c2ccc(C(C)=O)cc2)cc1	?	?	?	nt	40µM	i
COc1ccc(CNC(=O)c2cccc(-n3cnc4cccnc43)c2C)cc1	nt	i	i	i	i	nt
COc1c(Br)cc(Br)cc1/C=N/n1c(C)nnc1C	i	i	?	i	40µM	i
O=C(NCCc1ccc(Cl)cc1)c1ccc(CSCc2cccc(Cl)c2)o1	nt	i	i	i	i	nt
CCC(C)c1ccccc1NC(=O)CN(C)CCOc1ccc(Cl)cc1 (stereo not drawn)	i	i	i	nt	i	i
COc1ccc([N+](=O)[O-])cc1NS(=O)(=O)c1cccc(C(=O)O)c1	i	i	i	i	32µM	i
Cc1cc(C)cc(NC(=S)NCc2ccc3[nH]c4c(c3c2)CCCC4)c1	i	32µM	?	i	50µM	i
CC(=O)c1ccc(NC(=O)c2cc(S(=O)(=O)N3CCOCC3)ccc2C)cc1	i	i	i	i	i	i
Cn1c(N/N=C/c2ccccc2)nc2sc3c(c2c1=O)CCC3	?	i	i	i	?	-70.9
Cc1nc2ccc(N=NN(C)C)cc2[nH]1	?	i	15.8µM	nt	i	i
O=C(Nc1nnc(-c2ccccc2Cl)o1)c1ccco1	i	79µM	i	i	79µM	i
CCc1ccc(C2=CC(c3cccc(C)c3)n3c(nc4ccccc43)N2)cc1 (stereo not drawn)	nt	i	i	i	i	nt
CC(OC(=O)c1cc(=O)[nH]c2ccccc12)C(=O)N1C(C)CCCC1C (stereo not drawn)	i	i	i	i	18µM	i
SMILES	CtBP-E1A inh	BAZ2B block	HP1b binding inh	TDP1 block	JMJD2A Tudor inh	Six1-Eya2 inh
COc1ccc(CCN(C)Cc2cccc3ccccc23)cc1OC	i	i	i	nt	i	i
O=C(O)c1cccc(-c2ccc(/C=N/n3cnc4sc5c(c4c3=O)CCCC5)o2)c1	nt	?	nt	18µM	nt	nt
CC(=O)Nc1ccc(NC(=O)C2(c3cccs3)CCOCC2)cc1	nt	i	i	i	45µM	nt
COc1cccc(/C=N/Nc2nccnc2Cl)c1O	-93	14µM	i	i	40µM	-79
Cc1cc(-c2csc(N)n2)c(C)n1-c1ccc(Cl)c(Cl)c1	i	?	?	i	56.2µM	i
CCN(CC)CCNC(=O)c1c(C)oc2ncnc(N3CCOCC3)c12	nt	i	i	i	i	nt
Cc1ccc(C)c(NC(=O)Cn2c(=O)oc3cc(S(=O)(=O)NCc4ccccc4)ccc32)c1	nt	i	i	i	i	nt
CC(=O)/C(N=Nc1cc2c(cc1[N+](=O)[O-])OCCO2)=C(\C)O	i	i	i	i	18µM	i
OC(CN1CCOCC1)c1ccc(F)cc1 (stereo not drawn)	nt	50µM	?	i	20µM	i
COCCNC(=O)c1ccccc1NC(=O)c1cccc([N+](=O)[O-])c1C	i	i	i	i	i	i
O=C1N=C(N2CCOCC2)S/C1=C1\C(=O)N(Cc2ccccc2)c2ccc(Br)cc21	nt	nt	nt	i	nt	nt
